DT40 TDP1 no CPT: qHTS for Inhibitors of human tyrosyl-DNA phosphodiesterase 1 (TDP1): qHTS in cells in absence of CPT; DT40 Tdp1-/- hTDP1 cells, no CPT, ATP luminescence, 48 h; Potency, µM (highest dose often 46.2 µM), without a hit: top-dose activity change, negative = growth inhibition, hits mostly inhibitors; hit rate 15% among 420,000; AID 686978, 2013; further: potency means the concentration at half of the fitted maximal effect; nearly all actives have a fitted effect of over 55% in size
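A cellular qHTS used chicken DT40 cells lacking endogenous Tdp1 but carrying stably transfected human TDP1. Compounds were applied without camptothecin, and cell growth kinetics were judged by ATP-dependent luminescence after ≥48 hr.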
TDP1 block: inhibitors of human tyrosyl-DNA phosphodiesterase TDP1; recombinant TDP1, AlphaScreen DNA substrate cleavage; Potency, µM (series often up to 130 µM), inactives show at the top dose activity change, negative = inhibition, actives largely listed as inhibitors; hit rate 0.28% among 350,000; further: potency means the concentration at half of the fitted maximal effect; nearly all actives have a fitted effect of over 40% in size
Target sequence (Q9NUW8 whole entry, looked up): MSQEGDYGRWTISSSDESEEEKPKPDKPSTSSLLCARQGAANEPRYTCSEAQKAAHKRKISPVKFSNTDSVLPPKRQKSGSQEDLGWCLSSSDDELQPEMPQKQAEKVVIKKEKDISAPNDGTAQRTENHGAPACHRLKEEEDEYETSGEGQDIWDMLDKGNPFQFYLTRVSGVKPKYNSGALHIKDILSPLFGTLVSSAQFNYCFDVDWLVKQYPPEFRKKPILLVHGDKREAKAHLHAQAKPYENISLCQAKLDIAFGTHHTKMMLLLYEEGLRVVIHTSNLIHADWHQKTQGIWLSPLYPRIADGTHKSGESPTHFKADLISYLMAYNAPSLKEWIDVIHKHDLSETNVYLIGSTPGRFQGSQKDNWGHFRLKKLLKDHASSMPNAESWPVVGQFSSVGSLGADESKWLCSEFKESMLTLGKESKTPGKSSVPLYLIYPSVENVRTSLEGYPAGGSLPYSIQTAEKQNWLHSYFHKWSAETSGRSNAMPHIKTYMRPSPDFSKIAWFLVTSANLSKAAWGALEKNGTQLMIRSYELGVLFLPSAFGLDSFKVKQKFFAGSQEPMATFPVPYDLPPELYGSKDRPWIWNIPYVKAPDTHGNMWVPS
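Signal: AlphaScreen proximity between streptavidin donor and anti-FITC acceptor beads on intact substrate. Reaction: Tdp1 1 nM, substrate 15 nM final, 5 min RT after 15 min compound preincubation.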
IL1B secr inh: inhibitors of inflammasome signaling (IL-1 beta secretion) | THP-1 LPS/ATP IL-1B secretion, AlphaLISA, 16 h; hits give low values | activity change, % at 57.5 µM | hit rate 4.7% among 360,000 | AID 743279; in the data active means activity change below about -50%; inconclusive means mostly about -30% to -49%
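Secreted IL-1B measured by AlphaLISA bead assay after 16 h compound exposure of THP-1 cells; compounds (final up to 57.5 uM) added 1 h before LPS (250 ng/mL) and ATP (1.25 mM) stimulation; lower signal means less secretion.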
DT40 TDP1 CPT: DT40-hTDP1 cell growth loss with CPT; chicken DT40 Tdp1-/-;hTDP1 cells + 20 nM CPT, ATP luminescence, 48 h; hit rate 12% among 420,000; Potency, µM (doses to about 46.2 µM), for inactives: top-dose activity change, negative = growth inhibition, actives largely listed as inhibitors; further: potency means the concentration at half of the fitted maximal effect; nearly all actives have a fitted effect of over 55% in size
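Chicken DT40 Tdp1-/- cells stably complemented with human TDP1 were seeded at 400 cells/well in medium containing 20 nM camptothecin, exposed to pin-transferred compounds, and grown at 37 °C for at least 48 hr. Viability was read as ATP luminescence.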
ELG1 DNA repair: ELG1-dependent DNA repair inhibition | AID 504467 | HEK293T ELG1-luciferase reporter, luminescence, 16 h; DNA damage induced by 5-fluorouridine | hit rate 2.3% among 330,000 | Potency, µM (top dose mostly 46.1 µM), without a hit: top-dose activity change, negative = inhibition, most hits filed as inhibitors; further: potency means the concentration at half of the fitted maximal effect; nearly all actives have a fitted effect of over 55% in size
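Cells (2,000 per well) received 5-fluorouridine plus test compound or DMSO and were incubated 16 hr at 37 °C, 5% CO2. Luciferase activity was read by luminescence 30 min after ONE-Glo addition; signal suppression marked inhibition of damage-induced ELG1 function.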
Giardia kill: Giardia lamblia killing; AID 540267; activity change, % at 7.66 µM, hits read low; hit rate 0.15% among 340,000; Giardia lamblia trophozoite viability; in the data active means activity change below about -80%; inconclusive means between about -30% and that limit;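 further: parasites exposed to compound for two days anaerobically before the ATP read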
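ATP-content bioluminescence gauges trophozoite survival. Cells (100/well) receive compound and incubate anaerobically for 48 hrs at 37 deg C; detection reagent follows for 15-30 min at room temperature.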
The depositor's hits bear a star; ? = inconclusive; . = not tested or not shown; ! = repeats disagree; [ ] = dose if it differs, or a comment. Rows were chosen to be rich in hits. Some 19% of all compounds tested hit in one or more screens of this group. Unless noted, the call rests on the fitted dose curve; in most records, active means well fitted curve in the direction sought with a large enough effect; inconclusive means small, poorly fitted or top-dose-only effect, or another doubt; inactive means no such curve, though single readings can be large; an effect the other way counts as inactive or inconclusive. On the % scale 0 is the no-effect control and ±100 the full control effect.

SMILES | DT40 TDP1 no CPT | TDP1 block | IL1B secr inh | DT40 TDP1 CPT | ELG1 DNA repair | Giardia kill
CSCCC(c1nnnn1-c1ccc2c(c1)OCCO2)N1CCC(n2c(=O)[nH]c3ccccc32)CC1 (stereo not given) | 7.3µM* | . | ? | 7.3µM* | . | .
O=NN1CCCC1c1cccnc1 (stereo not given) | 10% | 5% | . | -1% | . | .
COc1cccc(-c2nnc3n(Cc4ccccc4Cl)c(=O)c4ccccc4n23)c1O | ? | 6% | . | ? | . | .
O=C(NCc1ccccc1)Oc1cccc(Cl)c1 | 16µM* | -3% | 0 | ? | ? | 2
C[N+]1(C)CCO[C@](O)(c2ccc(-c3ccc([C@]4(O)C[N+](C)(C)CCO4)cc3)cc2)C1 | . | 2%[21 µM] | . | . | . | .
Cc1ccccc1C(=O)Nc1ccc2nc(SCC(=O)N(C)c3ccccc3)sc2c1 | 15µM* | 2% | . | ? | . | .
BrC(Br)Br | . | 6% | . | . | . | .
CC(C)Nc1ccc(Nc2ccccc2)cc1 | 6.5µM* | 4% | -95* | 6.5µM* | ? | 4
O=C(N[C@@H]1N=C(c2ccccc2F)c2cccc3c2N(CC3)C1=O)c1cc2ccccc2[nH]1 | ? | . | . | -15% | . | .
Cc1c(C(=O)NCc2nccs2)cnn1-c1ncc2c(n1)-c1ccccc1CC2 | 21µM* | . | . | 9.2µM* | . | .
Cc1cc(OC(=O)c2ccco2)c2c3c(c(=O)oc2c1)CCC3 | 23µM* | 6% | 0 | ? | -15% | -20
COC1=CC(=O)O[C@@H](/C=C/c2ccc3c(c2)OCO3)C1 | . | -8% | . | . | . | .
CC(=O)OC1C[C@]2(C)C(C(C)=O)CCC2C2CCC3=CC(=O)CC[C@@]3(C)C12 (stereo not given in full) | ? | 7% | . | ? | . | .
CCCCOC(=O)COc1cc(C)cc2oc(=O)c3c(c12)CCC3 | -13% | -2% | -8 | 4% | 21% | 1
CC12CCC3C(CCC4(O)CC(O)CCC34C=O)C1(O)CCC2C1=CC(=O)OC1 (stereo not given) | 7.3µM* | . | ? | 10µM* | . | -2
CCSc1nnc(NC(=O)c2cccn(Cc3ccc(Cl)cc3)c2=O)s1 | 1% | -7% | . | 0% | . | .
CC(=O)O[C@H]1C[C@H](O[C@H]2[C@@H](O)C[C@H](O[C@H]3[C@@H](O)C[C@H](OC4CC[C@@]5(C)C(CC[C@@H]6[C@@H]5CC[C@]5(C)[C@@H](C7=CC(=O)OC7)[C@@H](O)C[C@]65O)C4)O[C@@H]3C)O[C@@H]2C)O[C@H](C)[C@H]1O[C@@H]1O[C@H](CO)[C@@H](O)[C@H](O)[C@H]1O (stereo not given in full) | 2.4µM* | . | . | 3.3µM* | . | .
NCCNCCNCCNCCN | -17% | 11% | . | 5% | . | .
CCOC(=O)[C@]12Cc3cc(OC)c(OC)cc3[C@H]1N(Cc1ccccc1)C(=O)c1ccccc12 | 14µM* | . | -5 | ? | . | -21
Oc1cccc[c]1[Hg][Cl] | 0.15µM* | . | . | 0.19µM* | . | .
CCN1C[C@]2(COC)[C@H](O)C[C@H](OC)[C@@]34[C@@H]5C[C@@]6(O)[C@H](OC(=O)c7ccccc7)[C@@H]5[C@@](OC(C)=O)([C@@H]([C@H](OC)[C@H]23)[C@@H]14)[C@@H](O)[C@@H]6OC | -8% | . | . | -9% | . | .
COc1ccc(C)cc1NC(=O)c1c(C)nn(Cc2ccccc2)c1Cl | ? | -7% | -98* | 5% | 15µM* | 5
Cc1nc2ccccc2c(=O)n1-c1cc([N+](=O)[O-])cc([N+](=O)[O-])c1 | ? | . | 0 | ? | -2% | ?
O=P(Oc1ccccc1)(Oc1ccccc1)C(Nc1ccccc1)c1ccccc1 (stereo not given) | 16µM* | 0% | 0 | ? | 21µM* | -1
CCOC(=O)[C@]12Cc3ccc4ccccc4c3[C@H]1N(Cc1ccccc1)C(=O)c1ccccc12 | ? | . | -56* | ? | . | .
SMILES | DT40 TDP1 no CPT | TDP1 block | IL1B secr inh | DT40 TDP1 CPT | ELG1 DNA repair | Giardia kill
O=C1NC[C@H](CCCCN2C[C@H](Cc3ccccc3)N(CC3CCCCC3)C(=O)C2=O)N(CCC2CCCCC2)C1=O | ? | . | -8 | ? | . | .
CC(O)C(C)OC(=O)[C@@H]1C[C@@H]2c3cccc4c3c(cn4C(C)C)C[C@H]2N(C)C1 (stereo not given in full) | ? | 12%[56.1 µM] | . | ? | . | .
CN(C)c1ccc(NC(=O)Oc2ccccc2)cc1 | -16% | 10% | -6 | -17% | ? | -10
Cc1nc2ccccc2c(=O)n1-c1ccccc1Cl | 24µM* | . | . | ? | . | .
COP(=S)(OC)Oc1cc(Cl)c(Cl)cc1Cl | -3% | . | . | -5% | . | .
Cc1ccc2c(c1)c(C1=c3ccccc3=NC1=O)c(O)n2C | 2.1µM* | . | -15 | 4.6µM* | 1% | -2
c1ccc(SSc2ccccc2)cc1 | 12µM* | -12% | -101* | 12µM* | 0% | 6
O=C1CCN(C(=O)CNC(=O)Cc2ccccc2)CC1 | 1% | 0% | 16 | 17% | 12% | 14
O=C(CSc1oc(-c2ccccc2)nc1S(=O)(=O)c1ccc(Cl)cc1)Nc1ccc(F)cc1 | ? | 9% | . | 10µM* | . | .
COc1ccc2c(c1)[C@@]13CCCCC1[C@@H](C2)N(C)CC3 (stereo not given in full) | 16µM* | 12%[56.1 µM] | . | -125% | . | .
O=C(c1ccc2c(c1)OCO2)C1CCCN(Cc2ccc(F)c(F)c2)C1 (stereo not given) | -24% | 5% | 0 | -19% | 3% | -3
Cc1ccc(-c2nn(Cc3ccccc3)cc2C=O)cc1C | 16µM* | -8% | -22 | ? | ? | 14
Cc1noc(C(=O)Nc2sc3c(c2C#N)CCC3)c1Cl | ? | -8% | 32 | ? | 6% | 6
COc1cccc(/C=C/c2nc3ccccc3c(=O)n2-c2ccc(Cl)cc2)c1OC | ? | -8% | . | 15µM* | . | .
COC(=O)C1=C(c2ccc(F)cc2F)C[C@@H]2CC[C@H]1N2C(=O)NCCOc1ccccc1 | ? | -4% | -11 | 23µM* | -11% | 19
COc1ccc(CCn2c(O)c(C=Nc3ccc(NC(C)=O)cc3)c(=O)[nH]c2=O)cc1OC | -19% | . | 14 | ? | 1% | -14
N#CC(C#N)=Cc1ccc(N2CCCC2)cc1 | ? | 0% | 1 | -29% | 6% | -15
CC(=O)CCc1ccccc1 | 7% | 6% | 8 | 40% | 15% | 2
O=C1/C(=C/c2ccc([N+](=O)[O-])cc2)N2CCC1CC2 | ? | 11% | -22 | ? | 30% | 10
